Hit rate of the full screen: of about 2,300 compounds, about 330 (14%) showed activity. A selection follows. Values without a mark were called inactive.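 The calls were made as follows: active = median modified Z-score above 1.96; inactive = 1.96 or below.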

The text below walks through data of the supplement of paper PMC10498489.

In the assay the test system is HepG2 Srxn1-GFP reporter cells (+30 nM CDDO-Me). Briefly: Srxn1-GFP intensity median modified Z-score relative to plate median; higher = stronger NRF2 / oxidative stress reporter activation, active = hit call of the paper. The following applies: 10 µM; exposure time: 24h. The method in brief:
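In 96-well plates holding 20,000 HepG2 Srxn1-GFP BAC reporter cells per well, compound at 10 μM and an NRF2 activator at 30 nM were added together for 24 h, with DMSO at ≤0.1%, across three replicate plates. After fixation in formaldehyde and Hoechst staining, confocal images were analysed cell by cell for cytoplasmic GFP, and images containing under 100 cells were excluded. Values are replicate medians of the per-plate modified Z-score of GFP intensity, scaled by 1.4826 × median absolute deviation.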
For the compound `N=c1[nH]c(F)nc2c1ncn2[C@@H]1O[C@H](COP(=O)(O)O)[C@@H](O)[C@@H]1O` [euspeclibcmpd850], the “Srxn1-GFP intensity median modified Z-score” value was 0.307.

As to `CC(=O)NC(CS)C(=O)O` (stereo unspecified) [euspeclibcmpd14], the “Srxn1-GFP intensity median modified Z-score” value was -0.532.

Consider `C=CCSCC(N)C(=O)O` (stereo unspecified) [euspeclibcmpd1339], for which the “Srxn1-GFP intensity median modified Z-score” value is -0.44.

Regarding `CCCCOC(=O)c1ccc(N)cc1` [euspeclibcmpd342], the “Srxn1-GFP intensity median modified Z-score” value was 0.38.

Regarding `CC(=O)N[C@H]1[C@H]([C@H](O)[C@H](O)CO)O[C@](O)(C(=O)O)C[C@@H]1O` [euspeclibcmpd2223], the “Srxn1-GFP intensity median modified Z-score” value was -0.0326.

With `CON=C(C(=O)N[C@@H]1C(=O)N2C(C(=O)O)=C(COC(C)=O)CS[C@H]12)c1csc(=N)[nH]1` [euspeclibcmpd2262], the “Srxn1-GFP intensity median modified Z-score” value was -0.173.

In the case of `O=C(O)c1ccc2c(c1)OCO2` [euspeclibcmpd1566], the “Srxn1-GFP intensity median modified Z-score” value is -0.239.

Turning to `Oc1cccc(O)c1` [euspeclibcmpd262], the “Srxn1-GFP intensity median modified Z-score” value was 13.8 (active).

As for `CCCOc1cc(N)ccc1C(=O)OCCN(CC)CC` [euspeclibcmpd379], the “Srxn1-GFP intensity median modified Z-score” value is 0.431.

`CCC(C)CCCCC(=O)NC(CCN)C(=O)NC(C(=O)NC(CCN)C(=O)NC1CCNC(=O)C(C(C)O)NC(=O)C(CCN)NC(=O)C(CCN)NC(=O)C(CC(C)C)NC(=O)C(Cc2ccccc2)NC(=O)C(CCN)NC1=O)C(C)O` (stereo not drawn) [euspeclibcmpd239]: the “Srxn1-GFP intensity median modified Z-score” value is 0.328.

As for `COc1ccc(-c2cc(=O)c3c(O)c(OC)c(O[C@H]4O[C@H](CO[C@@H]5O[C@@H](C)[C@H](O)[C@@H](O)[C@H]5O)[C@@H](O)[C@H](O)[C@H]4O)cc3o2)cc1` [euspeclibcmpd1421], the “Srxn1-GFP intensity median modified Z-score” value was -0.512.

Regarding `Oc1c(Br)cc(Br)c2cccnc12` [euspeclibcmpd1032], the “Srxn1-GFP intensity median modified Z-score” value was 4.39 (active).

Take `CC(C(=O)O)c1ccc2c(c1)[nH]c1ccc(Cl)cc12` (stereo unspecified) [euspeclibcmpd425]: the “Srxn1-GFP intensity median modified Z-score” value is 0.027.

As for `Cc1cc2nc3c(=O)[nH]c(=O)nc-3n(C[C@@H](O)[C@@H](O)[C@@H](O)CO)c2cc1C` [euspeclibcmpd751], the “Srxn1-GFP intensity median modified Z-score” value is -0.238.

Consider `O=C(O)c1cc(=O)c2ccccc2o1` [euspeclibcmpd1112], for which the “Srxn1-GFP intensity median modified Z-score” value is -0.193.

Take `O=C(O)CCC(=O)Nc1ccc(S(=O)(=O)N=c2[nH]ccs2)cc1` [euspeclibcmpd428]: the “Srxn1-GFP intensity median modified Z-score” value was 0.358.

With `O=c1cc(-c2ccccc2)oc2c(O)c(O)ccc12` [euspeclibcmpd2237], the “Srxn1-GFP intensity median modified Z-score” value is 4.14 (active).

For `CCOC(=O)c1c(NC(=O)COC(=O)C(C)NC(N)=O)sc(C(C)=O)c1C` (stereo unspecified), the “Srxn1-GFP intensity median modified Z-score” value is 1.26.

In the case of `COc1c(O)cc2oc3cc(O)c(CC=C(C)C)c(O)c3c(=O)c2c1C=CC(C)C` [euspeclibcmpd1547], the “Srxn1-GFP intensity median modified Z-score” value is 34.4 (active).

`NC[C@@H]1O[C@H](O[C@@H]2[C@@H](CO)OC(O[C@@H]3[C@@H](O)[C@H](N)C[C@H](N)[C@H]3O[C@H]3O[C@H](CO)[C@@H](O)[C@H](O)[C@H]3N)[C@@H]2O)[C@H](N)[C@@H](O)[C@@H]1O` (stereo partly specified) [euspeclibcmpd563]: the “Srxn1-GFP intensity median modified Z-score” value was -0.129.

In the case of `CCNC(=O)CCC(N)C(=O)O` (stereo unspecified) [euspeclibcmpd2170], the “Srxn1-GFP intensity median modified Z-score” value is -0.00834.

As to `O=C(O)Cc1cc(I)c(Oc2ccc(O)c(I)c2)c(I)c1` [euspeclibcmpd1243], the “Srxn1-GFP intensity median modified Z-score” value was 8.98 (active).

As for `CON(C)C(=O)c1cc(-c2ccccc2)nc2ccccc12`, the “Srxn1-GFP intensity median modified Z-score” value is 1.63.

As for `C[C@H]1O[C@H](O[C@H]2[C@H](O)[C@@H](O)[C@@H](O[C@H]3[C@H](O)[C@@H](O)C(O)O[C@@H]3CO)O[C@@H]2CO)[C@H](O)[C@@H](O)[C@@H]1N[C@H]1C=C(CO)[C@@H](O)[C@H](O)[C@H]1O` (stereo partly drawn) [euspeclibcmpd430], the “Srxn1-GFP intensity median modified Z-score” value was -0.321.

For the compound `O=C(O)C=C(CC(=O)O)C(=O)O` [euspeclibcmpd1609], the “Srxn1-GFP intensity median modified Z-score” value is -0.206.

Turning to `CCOc1ccc(C(=O)c2cc(O)c(OC)c(OC)c2O)cc1` [euspeclibcmpd2089], the “Srxn1-GFP intensity median modified Z-score” value was -0.551.

As to `CC1CCN(CCCC(=O)c2ccc(F)cc2)CC1` [euspeclibcmpd1905], the “Srxn1-GFP intensity median modified Z-score” value is 1.19.

Regarding `CCNC1CN(CCCOC)S(=O)(=O)c2sc(S(N)(=O)=O)cc21` (stereo unspecified) [euspeclibcmpd1945], the “Srxn1-GFP intensity median modified Z-score” value was -0.371.

Regarding `Cc1cc(C(C)(C)C)c(O)c(C)c1CC1=NCCN1` [euspeclibcmpd222], the “Srxn1-GFP intensity median modified Z-score” value was 0.261.

With `COC(=O)N=c1[nH]c2ccc(C(=O)c3ccccc3)cc2[nH]1` [euspeclibcmpd378], the “Srxn1-GFP intensity median modified Z-score” value is 19.3 (active).

In the case of `N=C(N)c1ccc(N=NNc2ccc(C(=N)N)cc2)cc1` [euspeclibcmpd1093], the “Srxn1-GFP intensity median modified Z-score” value is 0.338.

As to `CC(C)C1CC[C@@H](C)CC1=O` (stereo partly specified) [euspeclibcmpd1630], the “Srxn1-GFP intensity median modified Z-score” value was -0.168.

Consider `CCC(=O)c1c(O)cc(O)cc1O` [euspeclibcmpd1034], for which the “Srxn1-GFP intensity median modified Z-score” value is 0.366.

Turning to `CN[C@H]1C[C@@H](N)[C@H](O)[C@@H](O[C@@H]2O[C@H](CO)[C@@H]3OC4(O[C@@H]3[C@@H]2O)O[C@H](C(N)CO)[C@H](O)[C@H](O)[C@H]4O)[C@@H]1O` (stereo partly drawn) [euspeclibcmpd1459], the “Srxn1-GFP intensity median modified Z-score” value is -0.136.

For the compound `CN(C)c1ccc2nc3ccc(N(C)C)cc3[s+]c2c1` [euspeclibcmpd789], the “Srxn1-GFP intensity median modified Z-score” value is 9.06 (active).

`NC(=O)Nc1[nH]c(=O)[nH]c1O` [euspeclibcmpd347]: the “Srxn1-GFP intensity median modified Z-score” value was -0.31.

Consider `Cc1onc(-c2c(Cl)cccc2Cl)c1C(=O)NC1C(=O)N2C1SC(C)(C)C2C(=O)O` (stereo unspecified) [euspeclibcmpd2174], for which the “Srxn1-GFP intensity median modified Z-score” value is -0.262.

Take `COc1cccc(OC)c1C(=O)NC1C(=O)N2C1SC(C)(C)C2C(=O)O` (stereo unspecified) [euspeclibcmpd2201]: the “Srxn1-GFP intensity median modified Z-score” value is 0.364.

As to `CN(C/C=C/C#CC(C)(C)C)Cc1cccc2ccccc12` [euspeclibcmpd767], the “Srxn1-GFP intensity median modified Z-score” value was 3.24 (active).

As to `Cc1ccc(N2CC(C(=O)NCCCn3ccnc3)CC2=O)c(F)c1` (stereo unspecified), the “Srxn1-GFP intensity median modified Z-score” value is 1.07.

Consider `N=c1[nH]c(=O)c2c([nH]1)=NCC(CNc1ccc(C(=O)N[C@H](CCC(=O)O)C(=O)O)cc1)N=2` (stereo partly specified) [euspeclibcmpd1474], for which the “Srxn1-GFP intensity median modified Z-score” value was 0.016.
